SNCA viab count – reduces viability of HEK-293 SNCA reporter cells. HEK-293-SNCA-luc viability, GF-AFC fluorescence, 24 h. Potency, µM (titrated, usually from 57.1 µM), for inactives: top-dose activity change, negative = cytotoxicity, most hits filed as cytotoxic. hit rate 0.12% among 150,000. AID 1671193;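 note: potency is the fitted concentration of half-maximal effect; 0% = DMSO-treated cells and -100% = medium-only wells without cells; nearly all actives have a fitted effect of over 30% in size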
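HEK-293-SNCA-luc cells (1500/well) plated 24 h, then exposed 24 h to a dilution series; GF-AFC added 30 min at 37C, fluorescence 405/540 nm; normalised to medium-only and DMSO wells, Hill fit.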
KDM5B inh – KDM5B demethylase inhibition; Q9UGL1; Potency, µM (highest dose often 57.7 µM), most hits filed as inhibitors; KDM5B demethylase, FDH-coupled NADH fluorescence (FDH is formaldehyde dehydrogenase); hit rate 2.6% among 220,000; note: potency is the fitted concentration of half-maximal effect; 0% is about no effect; nearly all actives have a fitted effect of over 70% in size
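KDM5BΔAP (200 nM final) in 50 mM HEPES pH 7.5, 0.01% Tween-20 was preincubated 10 min at RT with compound over a concentration range. Substrate mix (H3K4me3 12.5 µM, α-KG 25 µM, Fe²⁺, ascorbate, NAD⁺, FDH) was added, and NADH fluorescence change over 30 min gave dose-response curves.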
SNCA expr inh – inhibitors of alpha-synuclein (SNCA) gene expression | HEK-293 SNCA-luciferase knock-in, luminescence, 24 h | Potency, µM (titrated, usually from 57.2 µM), without a hit: top-dose activity change, negative = inhibition, hits mostly inhibitors | hit rate 0.17% among 140,000 | AID 1671194;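 note: potency is the fitted concentration of half-maximal effect; plate controls were DMSO cells for no effect and cell-free wells for full effect; nearly all actives have a fitted effect of over 45% in size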
IP6K1 inhibitor – IP6K1 kinase inhibition; Q92551; IP6K1 kinase, ADP-Glo luminescence, 2 h; active compounds read low; activity change, % (series mostly up to about 58 µM); hit rate 0.81% among 140,000; AID 1645851; in the data active = activity change below about -25%; note: % is set by controls: 0 for no effect and ±100 for the full control effect
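ADP-Glo luminescence measures ADP made by human IP6K1 during a 2 h RT reaction with ATP/IP6 (mix at 1.3 mM/130 uM); top library doses 57.5 and 19.1 uM final.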
Starred values were filed as active, the others as inactive; i = inactive; ? = inconclusive; . = not tested or not shown; ! = not confirmed by another sample; [ ] = remark or other dose. An excerpt weighted towards active compounds, which were near 2.8% of everything screened. Unless noted, calls come from the whole dose curve; as a rule, active = well fitted curve in the direction sought with a large enough effect; inconclusive = small, poorly fitted or top-dose-only effect, or another doubt; inactive = no such curve, though single readings can be large; an effect the other way counts as inactive or inconclusive.

SMILES	SNCA viab count	KDM5B inh	SNCA expr inh	IP6K1 inhibitor
COc1ccc(C2Cn3nnc(-c4nc(-c5ccccc5OC)no4)c3CO2)cc1 (stereo not drawn)	-5%	28µM*	-11%	-10
Cn1ncc2c(C(=O)NCc3cccnc3)cc(-c3ccc(C(F)(F)F)cc3)nc21	.	.	.	-3
COCCN[C@H]1C[C@@H]2c3[nH]c4ccccc4c3C[C@@H](C(=O)OC)N2[C@H](c2ccccc2)C1	?	28µM*	?	3
CN(CC(=O)NC(=O)NC1CC1)c1ccc(C(C)(C)C)cc1	.	i	.	.
O=C(O)c1cccnc1	4.3µM*!	.	4.3µM*!	3
Cc1cccc(NC(=O)N2CC(Oc3ccc(-c4nc(-c5ccccc5)no4)cc3)C2)c1	-11%	13µM*	14%	-4
COc1ccccc1C(=O)NCCn1ccn2nc(-c3ccc(C)c(C)c3)cc2c1=O	1%	28µM*	-9%	-14
Cc1ccc(NC(=O)N2CCc3c(C(=O)NC(C)c4cccnc4)cccc32)cc1 (stereo not drawn)	-5%	i	4µM*	-5
Cn1nccc1OCc1cn2c(=O)n(C)cc(-c3ccsc3)c2n1	-11%[87.6 µM]	?	32%[87.6 µM]	-5
COc1ccc(-c2nc(-c3nnn4c3COC(c3ccc(Cl)cc3)C4)no2)c(OC)c1 (stereo not drawn)	1%	?	-25%	-4
N[C@@H](Cc1cc(I)c(Oc2ccc(O)c(I)c2)c(I)c1)C(=O)O	-27%	.	.	-34*
NC(=O)COc1cccc(C(=O)N2CCC3(CC2)OCCCC3O)c1 (stereo not drawn)	-4%	i	1%	5
CCNc1cc(N2CCC(CCC(=O)NC3CCCC3)CC2)ncn1	-1%	i	2.2µM*	14
O=C1CC(c2noc(-c3ccc(-c4ccccc4)cc3)n2)CN1c1ccc(F)cc1 (stereo not drawn)	5%	32µM*	-29%	-11
O=C1NC(CCc2ccccc2)C(=O)N1Cc1coc(-c2cccc(F)c2)n1 (stereo not drawn)	.	i	.	.
Cn1c(C(=O)Nc2ccccc2Cl)c(Cl)c2ccccc21	.	i	.	.
CCn1c(SCC(=O)Nc2oc(C)c3c(C)n[nH]c(=O)c23)nnc1C1CC1	.	i	.	.
O=C(O)CSc1ccc(Br)cc1	.	i	.	.
Cc1ccc(S(=O)(=O)Nc2ccc3oc(C)nc3c2)cc1	.	i	.	.
CCc1nc(C)c(C(=O)Nc2nn(C)c3cccc(N4CCOC4=O)c23)o1	-5%	i	-18%	22
O=C(CSc1cnc2ccccc2n1)OCc1cccc2ccccc12	.	i	.	.
O=C(COc1cccc(-n2cnnn2)c1)N1CCN(S(=O)(=O)c2ccccc2F)CC1	.	i	.	.
COc1ccc(C(=O)N2CCOCC3(CN(Cc4cc(F)ccc4F)C3)C2)cc1OC	-13%[87.6 µM]	i	-19%[87.6 µM]	17
CCC(C)(C)NC(=O)Cc1csc(-c2ccccc2)n1	.	i	.	.
CC(=O)Nc1cccc(-c2nc(-c3c(C)noc3C)cc3c2cc(-c2ccccc2)n3C)c1	-24%[87.6 µM]	35µM*	-1%[87.6 µM]	-8
SMILES	SNCA viab count	KDM5B inh	SNCA expr inh	IP6K1 inhibitor
COc1ccc(C(=O)CSC#N)cc1	.	i	.	.
CN(CCc1ccccn1)[C@@H]1[C@H](O)[C@H](CO)O[C@@H]1CN(Cc1ccc(F)cc1)Cc1ccc(F)cc1	-21%	?	-9%	-1
CCc1ccc(NC(=O)Cn2nc(-c3ccc(C)c(S(=O)(=O)N4CCOCC4)c3)ccc2=O)cc1	.	i	.	.
NS(=O)(=O)c1ccc(CCNS(=O)(=O)c2ccc(F)cc2)cc1	.	i	.	.
CCCc1noc(-c2cccn3c(CNC(=O)c4cccc(Cl)c4)nnc23)n1	-13%	?	5%	-2
CN(C)C(=O)c1ccc2cc[nH]c2n1	?	126µM*	?	-3
COCC(=O)N1CCN(c2nc3ncccc3o2)CC1	-3%[87.6 µM]	32µM*	1%[87.6 µM]	-4
Cc1ccc(-n2nc(-c3c(C)nc4scc(CC(=O)NCC(C)C)n4c3=O)cc2C)c(C)c1	-22%	i	-7%	-12
N#Cc1cccc(NC(=O)NCCc2ccccn2)c1	.	i	.	.
C=C1C(=O)[C@@]23C(CC[C@@H]1[C@H]2O)[C@@]12CO[C@]3(O)[C@@H](O)[C@@H]1C(C)(C)CC[C@@H]2O (stereo partly drawn)	30µM*	.	34µM*	-1
O=C(Cc1ccc(F)cc1)NCCn1ccn2nc(-c3ccc(F)cc3)cc2c1=O	6%	i	-7%	-5
CC(C)NC(=O)c1ccc2c(c1)C1(CCN(CC3CC3)C1)CN2Cc1ccccc1 (stereo not drawn)	6%[87.6 µM]	28µM*	-22%[87.6 µM]	14
COc1ccc(CCNC(=O)c2noc(-c3ccc[nH]c3=O)n2)cc1OC	2%	32µM*	2%	0
CCC(C)NC(=O)Cc1csc2nc(C)c(-c3cc(C)n(-c4ccc(C)cc4C)n3)c(=O)n12 (stereo not drawn)	-14%	28µM*	15%	-2
CC(=O)N1CCC(Nc2ncccc2-c2cc(-c3ccccc3)nc3c(C)noc23)CC1	-15%[87.6 µM]	20µM*	-21%[87.6 µM]	-16
Cc1ccc(S(=O)Cc2nc(-c3ccc(C(=O)NCc4cccnc4)cc3)oc2C)cc1 (stereo not drawn)	.	i	.	.
COCCCNc1ncnc2sc3c(c12)CCNC3	1%	25µM*	?	2
COCCN(C)C(=O)c1ccc2c(c1)C1(CCN(CC3CC3)C1)CN2Cc1ccccc1 (stereo not drawn)	-9%[87.6 µM]	?	-24%[87.6 µM]	12
COc1ccc(Cl)cc1S(=O)(=O)Nc1c(N2CCCC2)c2ccccc2oc1=O	.	i	.	.
CN1CCOc2nc(-c3cccc(OC(F)(F)F)c3)ncc2C1=O	-21%[87.6 µM]	i	-27%[87.6 µM]	3
COc1ccc(NC(=O)Cc2c[nH]c3ncc(-c4ccccc4C)cc23)cc1	-16%[87.6 µM]	?	?	-21
CC1(C(=O)NCc2cccc(Cl)c2)CCc2cnc(N3CCOCC3)nc21 (stereo not drawn)	-10%[87.6 µM]	35µM*	-28%[87.6 µM]	3
Cc1ccc(-c2ccc3nnc(CNC(=O)CNC(=O)c4ccccc4)n3n2)cc1	-4%	32µM*	?	-8
COc1ccc(-c2ncc3c(n2)OCCN(C)C3=O)cc1OC	3%[87.6 µM]	28µM*	73%[87.6 µM]	-4
Cn1nc(C2CCCN2)c2c(C(=O)NCc3ccc(F)cc3)cc(C3CC3)nc21 (stereo not drawn)	-6%	79µM*	19%	0
SMILES	SNCA viab count	KDM5B inh	SNCA expr inh	IP6K1 inhibitor
COc1ccc(NC(=O)c2ccc3c(c2)NC(C)(CNc2ccccc2)CO3)cc1OC (stereo not drawn)	-22%[87.6 µM]	35µM*	?	1
COc1cccc(CCNC(=O)c2c(C)noc2-c2ccc3c(c2)OCO3)c1	-1%	14µM*	5%	4
COc1ccc(OCC2(C)COc3ccc(C(=O)N(C)C)cc3N2)cc1 (stereo not drawn)	?	i	?	-7
CC(=O)c1cc(F)ccc1Oc1nc(C)nc2sc3c(c12)CCC3	.	i	.	.
COc1ccc(OC)c(CNCc2c(C(=O)O)c(C)n(Cc3c(C)cc(C)cc3C)c2C)c1	.	i	.	.
Cc1ccccc1-c1cnc2[nH]cc(CC(=O)NC3CC3)c2c1	-16%[87.6 µM]	28µM*	-3%[87.6 µM]	-17
CC1(COc2ccccc2)COc2ccc(C(=O)NCc3ccncc3)cc2N1 (stereo not drawn)	-14%[87.6 µM]	?	-17%[87.6 µM]	13
Cc1cccc(-c2nc3cnccn3c2NCCC(=O)N(C)C)c1	27%	32µM*	5%	-3

High-throughput results from PubChem BioAssay.
